What was measured:
Settings in all cases: Compound Concentration (nM):1000
CAMK2G = system: CAMK2G
CAMK4 = system: CAMK4
CAMKK1 = system: CAMKK1
CAMKK2 = system: CAMKK2
CASK = system: CASK
CDC2L1 = system: T1, CDC2L1
T1 construct: gene CDK11B

CDC2L2 = system: CDC2L2
CDC2L5 = system: T2, CDC2L5
T2 construct: gene CDK13

CDK11 = system: T3, CDK11
T3 construct: gene CDK19

CDK2 = system: CDK2
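Note: KINOMEscan scanMAX binding as percent activity remaining versus control; lower means stronger binding.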

SMILES	Percent Control (CAMK2G) [%]	Percent Control (CAMK4) [%]	Percent Control (CAMKK1) [%]	Percent Control (CAMKK2) [%]	Percent Control (CASK) [%]	Percent Control (CDC2L1) [%]	Percent Control (CDC2L2) [%]	Percent Control (CDC2L5) [%]	Percent Control (CDK11) [%]	Percent Control (CDK2) [%]
C[C@@H](Oc1cc(-n2cnc3ccc(OC4CCN(C)CC4)cc32)sc1C(N)=O)c1ccccc1Cl [GSK579289A]	69	100	85	67	11	97	94	79	100	74
CN1CCN(C(=O)c2ccc(NC(=O)Nc3ccc(N(C)c4ccnc(Nc5ccc(CS(C)(=O)=O)cc5)n4)cc3)cc2)CC1.Cl [GW830263A]	100	100	28	100	85	67	51	13	100	87
COc1cc(/C=N/Nc2ncnc3[nH]ncc23)ccc1O [GW578748X]	100	100	96	88	63	100	100	100	100	100
COc1ccc2[nH]c3c4[nH]c5ccc(OC)cc5c4c4c(c3c2c1)C(=O)NC4=O [GW296115X]	80	98	78	74	100	90	91	100	100	93
C/C(Nc1ccc(S(N)(=O)=O)cc1)=C1/C(=O)Nc2ccccc21 [GW335962X]	95	100	76	82	87	100	81	65	100	87
Cc1cc(O)cc(C)c1/C=C/c1cncc(C(N)=O)c1 [GW435821X]	100	100	100	100	77	100	97	100	100	100
Cl.c1ccc(Cc2nc3ccc(Nc4ncnc5ccccc45)cc3[nH]2)cc1 [GR269666A]	100	100	100	100	100	100	100	100	100	100
CCn1c(-c2nonc2N)nc2c(C#CC(C)(C)O)nc(OCCNC)cc21.Cl [GSK949675]	100	100	100	100	100	100	100	100	100	100
NS(=O)(=O)c1ccc(N/N=C2\C(=O)Nc3ccc(C(=O)NCc4ccncc4)cc32)cc1 [GW300657X]	82	100	45	65	78	100	82	24	100	39
COc1cc2ncn(-c3cc(O[C@H](C)c4ccccc4Cl)c(C(N)=O)s3)c2cc1OC [GSK237701A]	88	100	92	43	88	100	97	75	84	–
COc1cccc(-c2c[nH]c3c(N/N=C/c4ccncc4)ncnc23)c1 [GW814408X]	100	100	100	95	44	81	53	87	100	62
CCc1ccc(Oc2nccc(-c3c(-c4ccc(F)cc4)ncn3C3CCNCC3)n2)cc1 [SB-242719]	100	100	100	100	83	89	66	100	95	100
CC1=C(C(=O)Nc2ccc3[nH]ncc3c2)C(c2ccc3ccccc3c2)CC(=O)N1 (centres unmarked) [GSK270822A]	79	100	70	69	86	100	90	85	90	100
CCS(=O)(=O)c1ccc(OC)c(Nc2ncc(-c3cccc(OC)c3)o2)c1 [GW580509X]	93	100	97	79	95	100	100	100	100	100
CCS(=O)(=O)c1ccc(OC)c(Nc2ncc(-c3cccc(F)c3)o2)c1 [GW621970X]	100	100	100	100	90	100	99	100	100	100
NS(=O)(=O)c1ccc(N/N=C2\C(=O)Nc3ccc(-c4cnco4)cc32)cc1 [GW276655]	91	100	63	83	84	100	100	56	100	32
COc1ccc2c(-c3ccnc(Nc4cccc(OC(F)(F)F)c4)n3)cnn2n1 [GW810372X]	100	100	91	81	96	100	100	100	100	100
COC(=O)Nc1nc2ccc(Oc3ccc(NC(=O)Nc4cc(C(F)(F)F)ccc4F)cc3)cc2s1.Cl [GW693917A]	100	100	100	100	93	98	78	19	5.3	65
COc1ccc2cc(-c3c(-c4ccncc4)nc(-c4ccc(S(C)(=O)=O)cc4C)n3C)ccc2c1 [SB-633825]	76	87	77	73	84	92	96	91	100	79
COc1cc(C)c(N(C)C(=O)CN(C)C)cc1Nc1nc(Nc2cccc(F)c2C(N)=O)c2cc[nH]c2n1 [GSK2219385]	98	80	97	94	100	100	100	50	92	100

SMILES	Percent Control (CAMK2G) [%]	Percent Control (CAMK4) [%]	Percent Control (CAMKK1) [%]	Percent Control (CAMKK2) [%]	Percent Control (CASK) [%]	Percent Control (CDC2L1) [%]	Percent Control (CDC2L2) [%]	Percent Control (CDC2L5) [%]	Percent Control (CDK11) [%]	Percent Control (CDK2) [%]
Cl.O=C(Nc1ccc(Oc2ccc3[nH]c(NC(=O)c4ccccc4)nc3c2)cc1)Nc1cc(C(F)(F)F)ccc1F [GW709042A]	100	100	100	100	93	92	100	100	23	100
O=C(Nc1n[nH]c2nc(-c3ccc(O)cc3)c(Br)cc12)C1CC1 [SB-725317]	100	100	100	100	100	100	100	90	100	51
COc1cc2ncnc(Nc3ccc4c(cnn4Cc4ccccc4)c3)c2cc1OC.Cl [GW282449A]	100	100	100	100	93	100	100	100	100	100
NS(=O)(=O)c1ccc(N/N=C2\C(=O)Nc3ccc(C(=O)NCCc4c[nH]cn4)cc32)cc1 [GW300660X]	100	100	100	100	100	100	100	79	100	–
NS(=O)(=O)c1ccc(N/N=C2\C(=O)Nc3ccc(Cl)cc32)cc1 [GW280670X]	100	100	100	100	100	100	100	100	100	83
COc1cccc(-n2ncc3c(N/N=C/c4ccncc4)ncnc32)c1 [GW784752X]	100	100	100	100	68	100	97	83	100	72
CN(C)c1cc2c(Nc3ccc4c(cnn4Cc4ccccc4)c3)ncnc2cn1 [GW282974X]	82	100	77	73	100	100	100	67	99	79
Nc1ncnc2occ(-c3ccc(NC(=O)Nc4cc(C(F)(F)F)ccc4F)cc3)c12 [GW770249X]	92	100	97	82	95	99	68	1.4	0	38
CN(C)CCNC(=O)Nc1ccc(N(C)c2ccnc(Nc3ccc(CS(C)(=O)=O)cc3)n2)cc1.Cl [GW830900A]	100	100	99	93	91	100	89	100	100	98
COc1cc(C=NNc2ncnc3c2cnn3-c2ccccc2)ccc1O [GW513184X]	100	100	100	100	64	100	100	96	100	66
COc1ccc(COc2ccc(Cc3cnc(N)nc3N)cc2OC)cc1 [GW632580X]	99	100	95	98	98	97	75	72	89	100
Cl.O=S1CCN(Cc2ccc(-c3ccc4ncnc(Nc5ccc(OCc6ccccc6)c(F)c5)c4c3)o2)CC1 [GW576924A]	100	100	100	100	100	100	100	100	100	100
COc1ccccc1-c1cc(/C=C2\C(=O)Nc3ncc(Br)cc32)cc(Br)c1O [GW442130X]	100	94	100	100	100	100	100	91	62	89
NS(=O)(=O)c1ccc(Nc2ncc(-c3ccccc3)o2)cc1 [GW572399X]	100	100	100	100	94	100	100	26	100	100
O=C1Nc2ccc(C(=O)c3ccco3)cc2C1=Cc1cc(Cl)c(O)c(Cl)c1 [GW406108X]	77	100	43	31	87	100	98	99	100	100
CC1=C(C(=O)Nc2ccc3[nH]ncc3c2)C(c2ccc(Cl)c(Cl)c2)CC(=O)N1 (centres unmarked) [GSK299115A]	95	100	95	85	96	100	96	77	91	100
Cl.O=C(O[C@H]1CN[C@H](C#Cc2cc3ncnc(Nc4ccc5c(cnn5Cc5ccccc5)c4)c3s2)C1)N1CCOCC1 [GSK200398A]	96	100	87	86	100	87	100	97	92	97
CC(C)COC(=O)c1ccc2c(c1)/C(=C/Nc1ccc(S(N)(=O)=O)cc1)C(=O)N2 [GW416981X]	100	100	97	100	95	100	100	65	100	15
COc1cc(N2CCN(C(C)C)CC2)ccc1Nc1nc(Nc2ccc(F)cc2C(=O)NC[C@@H](O)CO)c2cc[nH]c2n1 [GSK1392956A]	90	57	79	45	78	100	100	64	91	86
Cl.O=C(Nc1ccc(Oc2ccc3[nH]c(NC(=O)c4ccco4)nc3c2)cc1)Nc1cc(C(F)(F)F)ccc1F [GW683134A]	100	90	100	100	100	100	100	95	13	96

From paper PMC7826789 (International Journal of Molecular Sciences, 2021)
